# Inconclusive results are not listed. Entries that show only a call come without a potency. Unmarked numbers belong to inactive results. Active and inactive are the calls of the source. Calls follow the shape of the dose curve; as a rule, active = well fitted curve in the direction sought with a large enough effect; inconclusive = small, poorly fitted or top-dose-only effect, or another doubt; inactive = no such curve, though single readings can be large; an effect the other way counts as inactive or inconclusive.
# Key:
# [1] = system: Zika virus NS2B-NS3 protease (unlinked complex); test: Primary screen GU Rhodamine qHTS for Zika virus inhibitors: Unlinked NS2B-NS3 protease assay (AID 1347159); also: nearly all actives have a fitted effect of over 60% in size; also: potency is read from the fitted curve at half-maximal effect
# Summary of the method: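 Compounds, tested up to 114 microM, were incubated for 15 minutes with 25 nM unlinked NS2B-NS3 protease at pH 8.0. Cleavage of 1.5 microM Rhodamine110 substrate was then followed by fluorescence for 15 minutes.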
# [2] = system: Zika virus NS2B-NS3 protease (linked construct); test: Primary screen NINDS Rhodamine qHTS for Zika virus inhibitors (AID 1347160); also: nearly all actives have a fitted effect of over 55% in size; also: potency is read from the fitted curve at half-maximal effect
# Summary of the method: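 Percent inhibition, normalized to uninhibited and enzyme-free controls, is fitted to a 4-parameter Hill equation. Fluorescence change comes from a 15-min cleavage of 1.5 microM bis-peptide Rhodamine110 substrate by 25 nM linked NS2B-NS3 at room temperature.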
# [3] = Confirmatory screen NINDS Rhodamine qHTS for Zika virus inhibitors (AID 1347161);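 also: purified Zika NS2B-NS3 protease with linked NS2B cofactor domain and Rhodamine110 peptide substrate; series mostly up to about 110 µM; nearly all actives have a fitted effect of over 60% in size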
# Summary of the method: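 Each compound, titrated, sat 15 min with 25 nM linked protease before 1.5 microM Rhodamine110 substrate went in. Fluorescence gain over the next 15 min, in pH 8.0 Tris with Tween 20, gave Hill-fitted curves.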
# [4] = OV-KATE Cancer Cell Toxicity qHTS against the NCATS CANVASS Library (AID 1347345); conditions: OV-KATE cells viability, CellTiter-Glo luminescence, 72 h; also: potency is read from the fitted curve at half-maximal effect
# Summary of the method: (§1)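 1000 cells/well; 4 h settle; 11-pnt titration; 72 h, 37 degrees C, 5% CO2; CellTiter-Glo, 15min RT; luminescence read.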
# [5] = HPAF-II Cancer Cell Toxicity qHTS against the NCATS CANVASS Library (AID 1347346); conditions: HPAF-II viability, CellTiter-Glo ATP luminescence, 72 h; also: potency is read from the fitted curve at half-maximal effect; nearly all actives have a fitted effect of over 55% in size
# Summary of the method: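 HPAF-II cells were seeded at 1000 cells/well, allowed to settle for 4 h at 37 degrees C, then exposed to compounds in an 11-point series for 72 h. Viability was read by CellTiter-Glo luminescence.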
# [6] = UWB1.289 Cancer Cell Toxicity qHTS against the NCATS CANVASS Library (AID 1347347); conditions: UWB1.289 viability, CellTiter-Glo luminescence, 72 h; also: potency is read from the fitted curve at half-maximal effect; nearly all actives have a fitted effect of over 60% in size
# Summary of the method: as §1
# [7] = OV-SAHO Cancer Cell Toxicity qHTS against the NCATS CANVASS Library (AID 1347348); conditions: OV-SAHO viability, CellTiter-Glo luminescence, 72 h; also: potency is read from the fitted curve at half-maximal effect; nearly all actives have a fitted effect of over 55% in size
# Summary of the method: as §1
# [8] = Panc-1005 Cancer Cell Toxicity qHTS against the NCATS CANVASS Library (AID 1347349); conditions: Panc-1005 viability, CellTiter-Glo luminescence, 72 h; also: potency is read from the fitted curve at half-maximal effect; nearly all actives have a fitted effect of over 60% in size
# Summary of the method: as §1
# [9] = SW1088 Cancer Cell Toxicity qHTS against the NCATS CANVASS Library (AID 1347350); conditions: SW1088 viability, CellTiter-Glo luminescence, 72 h; also: potency is read from the fitted curve at half-maximal effect; nearly all actives have a fitted effect of over 75% in size
# Summary of the method: as §1
# [10] = U-118MG Cancer Cell Toxicity qHTS against the NCATS CANVASS Library (AID 1347351); conditions: U-118MG viability, CellTiter-Glo luminescence, 72 h; also: potency is read from the fitted curve at half-maximal effect
# Summary of the method: as §1
# [11] = COV-362 Cancer Cell Toxicity qHTS against the NCATS CANVASS Library (AID 1347352); conditions: COV-362 viability, CellTiter-Glo luminescence, 72 h; also: potency is read from the fitted curve at half-maximal effect
# Summary of the method: (§2)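 Cells were seeded at 1000 per well and allowed to settle 4 hours at 37 degrees C before pin transfer of compounds as an 11-point series. Viability was read by CellTiter-Glo luminescence after 72 hours' exposure.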
# [12] = A2780 Cisplatin Sensitive Ovarian Cancer Cell Toxicity qHTS against the NCATS CANVASS Library (AID 1347353); conditions: A2780 ovarian cancer viability, ATPLite luminescence, 72 h
# Summary of the method: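 A2780 cisplatin-sensitive cells (750 per well) were seeded, left 4 h at 37 °C, then pin-dosed in an 11-point series. After 72 h at 37 °C/5% CO2, viability was measured as ATPLite luminescence.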
# [13] = UWB1.289-WTBRCA1 Cancer Cell Toxicity qHTS against the NCATS CANVASS Library (AID 1347354); conditions: UWB1.289-WTBRCA1 viability, CellTiter-Glo luminescence, 72 h; also: potency is read from the fitted curve at half-maximal effect
# Summary of the method: as §2
# [14] = HEK-293 Cancer Cell Toxicity qHTS against the NCATS CANVASS Library (AID 1347355); conditions: HEK-293 viability, CellTiter-Glo luminescence, 72 h; also: potency is read from the fitted curve at half-maximal effect; nearly all actives have a fitted effect of over 65% in size
# Summary of the method: as §2
smiles,measurement,setting,value
O=C(NCCCc1ccccc1)c1cccc(-c2cc(O)c3ncccc3c2)c1,Potency,[1],89.1 µM (active)
same,Potency,[2],inactive
same,Potency,[3],inactive
CC(C)CC(=O)c1c(O)cc2c(c1O)C(CC(C)C)C1=C(O2)C(C)(C)C(=O)C(C)(C)C1=O (configuration not stated),Potency,[1],8.91 µM (active)
same,Potency,[2],7.82 µM (active)
same,Potency,[4],18.8 µM (active)
same,Potency,[5],13.3 µM (active)
same,Potency,[6],13.3 µM (active)
same,Potency,[7],11.8 µM (active)
same,Potency,[8],14.9 µM (active)
same,Potency,[9],7.49 µM (active)
same,Potency,[10],10.6 µM (active)
same,Potency,[11],13.3 µM (active)
same,Potency,[12],16.6 µM (active)
same,Potency,[13],18.8 µM (active)
same,Potency,[14],20.9 µM (active)
O=C(Nc1cnc(Cl)nc1)c1ccc(F)c(F)c1,Potency,[1],inactive
same,Potency,[2],inactive
C[C@H](Oc1cc(-c2cnn(C3CCNCC3)c2)cnc1N)c1c(Cl)ccc(F)c1Cl,Potency,[1],inactive
same,Potency,[2],inactive
Cc1cc(-c2nc3cc(F)ccc3s2)ccc1NC(=O)[C@@H](N)CCCCN,Potency,[1],inactive
same,Potency,[2],inactive
NC(N)=N/N=C/c1ccccc1Cl,Potency,[2],inactive
CCOC(=O)CCNc1cc(N2CCc3ccccc3CC2)nc(-c2cccnc2)n1,Potency,[2],inactive
CCOC(=O)c1ccc(OCCC2CCN(c3ccc(C)nn3)CC2)cc1,Potency,[2],inactive
CN1CCN(c2ccc(-c3cccc(CN4CCOCC4)c3)cc2NC(=O)c2c[nH]c(=O)cc2C(F)(F)F)CC1,Potency,[2],inactive
C[C@H]1CC[C@@]2(OC1)O[C@H]1CC3C4CC[C@H]5C[C@@H](O)CC[C@]5(C)C4=CC(=O)[C@]3(C)[C@H]1[C@@H]2C (some centres not stated),Potency,[2],inactive
COc1c(CCC(=O)O)cccc1O[C@@H]1O[C@H](CO)[C@@H](O)[C@H](O)[C@H]1O,Potency,[2],inactive
CC[C@H](C(=O)Nc1ccccc1N1CCCC1)c1ccccc1,Potency,[2],inactive
C/C=C/[C@@H]1C=C[C@@H]2C[C@H](C)CC[C@H]2[C@]1(C)/C(O)=C1/C(=O)[C@@H](CO)N(C)C1=O,Potency,[2],inactive
CCC/C=C/C(=O)O[C@H]1CC(C)(C)CC2[C@@]13[C@H](O)C[C@]1(C)[C@@]2(CCC2[C@@]4(C)CC[C@H](O[C@@H]5O[C@H](C(=O)O)[C@@H](O)[C@H](O[C@@H]6O[C@H](CO)[C@H](O)[C@H](O)[C@H]6O[C@@H]6O[C@@H](C)[C@H](O)[C@@H](O)[C@H]6O[C@@H]6OC[C@](O)(CO)[C@H]6O)[C@H]5O[C@@H]5O[C@H](CO)[C@H](O)[C@H](O)[C@H]5O)C(C)(C)C4CC[C@]21C)O[C@H]3O (some centres not stated),"activity change, negative = inhibition",[2],-24.8% [at 10.7 µM]
CN(C)CC#CCCC(=O)C(O)(c1ccccc1)C1CCC1 (configuration not stated),Potency,[2],inactive
COc1ccc(-n2c(SCCCN3C(=O)c4cccc5cccc(c45)C3=O)nnc2-c2ccncc2)cc1,Potency,[2],inactive
COc1ccc(-c2c(C)nn3c(NCCN4CCOCC4)cc(C)nc23)cc1OC,Potency,[2],inactive
C=C1C(=O)O[C@@H]2[C@H]3C(C)=CC(=O)C3=C(C)CC[C@@H]12,Potency,[2],inactive
C/C=C/C=C/C(=O)O[C@@H]1C=C2COC(=O)[C@]2(O)[C@@]2(C)CCCC(C)(C)[C@H]12,Potency,[2],inactive
COC(=O)c1cc(Br)cnc1N1CCC(NC2CCCCC2)C(O)C1 (configuration not stated),Potency,[2],inactive
CC(=O)O[C@@H]1C2=C(O)C(=O)[C@](C)(OC(C)=O)C(=O)C2=CO[C@@]12O[C@@H](C)CC[C@H]2OC(C)=O,Potency,[2],inactive
C/C=C(\C)C(=O)OC1C[C@@]2(COC(C)=O)O[C@H]2/C=C\[C@@]2(C)O[C@@H]2[C@H]2OC(=O)C(COC(C)=O)=C12 (some centres not stated),Potency,[2],inactive
C[C@@H](O[C@H]1OCCN(Cc2nn(P(=O)(O)O)c(=O)[nH]2)[C@H]1c1ccc(F)cc1)c1cc(C(F)(F)F)cc(C(F)(F)F)c1,Potency,[2],inactive
Cc1cc(F)ccc1[C@H]1C[C@@H](N2CCN3C(=O)CC[C@H]3C2)CCN1C(=O)N(C)[C@H](C)c1cc(C(F)(F)F)cc(C(F)(F)F)c1,Potency,[2],inactive
CC1(C)CC[C@]2(C(=O)O[C@@H]3O[C@H](CO)[C@@H](O)[C@H](O)[C@H]3O)CC[C@]3(C)C(=CCC4[C@@]5(C)CC[C@H](O[C@@H]6O[C@H](C(=O)O)[C@H](O)[C@H](O)[C@H]6O)C(C)(C)C5CC[C@]43C)[C@@H]2C1 (some centres not stated),Potency,[2],inactive
Cc1cc(C)c(S(=O)(=O)n2cc(C)cc2C)c(C)c1,Potency,[2],inactive
CC1(C)CCCC2(C)C1C(OC(=O)/C=C/C=C/C=O)C=C1COC(=O)C12O (configuration not stated),Potency,[2],inactive
CC1(C)CC[C@]2(C(=O)O)CC[C@]3(C)C(=CCC4[C@@]5(C)C[C@@H](O)[C@H](O)[C@@](C)(CO)C5CC[C@]43C)[C@@H]2[C@@H]1O (some centres not stated),Potency,[2],inactive
CCc1ccc(-c2nc(CSCC(=O)NCCc3ccccc3)c(C)o2)cc1,Potency,[2],inactive
COc1cc(F)c(C(C)C)cc1-c1ccc(C(F)(F)F)cc1CN1C(=O)OC(c2cc(C(F)(F)F)cc(C(F)(F)F)c2)C1C (configuration not stated),Potency,[2],inactive
O=c1[nH]c2cccc(N3CCN(Cc4ccc(-c5ccccc5)cc4)CC3)c2o1,Potency,[2],inactive
Cc1nc2cc(C(=O)NCc3ccccn3)nn2c(C)c1Cc1cccc(Cl)c1,Potency,[2],inactive
Cc1cc(-c2cnc(N)c3c(-c4ccc5scnc5c4)csc23)n(C)n1,Potency,[2],inactive
NS(=O)(=O)c1ccc(N2N=C(c3ccccc3)CC2c2ccccc2)cc1 (configuration not stated),Potency,[2],inactive
Cn1c(SCC(=O)N2CCC[C@H]2C(=O)Nc2ccccc2-c2ccccc2)nc2ccccc21,Potency,[2],inactive
COc1cc(N2CCC(N)CC2)ccc1Nc1ncc(Cl)c(-c2c[nH]c3ccccc23)n1,Potency,[2],inactive
C=CC(C)(O)CC[C@@H]1[C@@]2(C)CCCC(C)(C)C2CC[C@@]1(C)O (some centres not stated),Potency,[2],inactive
CC(C)S(=O)(=O)Nc1ccc(F)c(C(=O)c2c[nH]c3ncc(-c4cccnc4)cc23)c1F,Potency,[2],inactive
COc1cc2c(cc1OCCCN1CCCC1)N=C(N)C21CCC1,Potency,[2],inactive
C=CC(=O)Nc1cc(-n2c(=O)ccc3cnc4ccc(-c5ccc(NS(C)(=O)=O)cc5)cc4c32)ccc1C,Potency,[2],inactive

# From PubChem BioAssay (NCATS)
